Assay outcomes: PubChem, National Center for Advancing Translational Sciences (NCATS)
Hits are enriched below; roughly 4.2% of the tested compounds scored in any of these assays.
a7 integrin act: activators of alpha7 integrin expression for muscular dystrophy; alpha7betagal myoblasts, beta-gal FDG fluorescence, 48 h; Potency, µM (series often up to 38.3 µM), for the others: top-dose activation, hits mostly activators; 0.064% of 350,000 active; AID 624291;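 also: 100% = response of the positive control SU9516; nearly all actives have a fitted effect of over 60% in size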
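Alpha7betagal+/- myoblasts (passage 13) were plated 16-24 hr, then exposed to compounds (1:260 dilution of DMSO stock) for 48 hours at 37C. After MPER lysis, β-galactosidase reporter activity was read as FDG fluorescence (ex 480/em 540) after 30 minutes.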
A-T KAP1 phos: potential ataxia-telangiectasia treatments restoring KAP-1 phosphorylation; F2112 A-T fibroblasts, KAP-1 phosphorylation AlphaLISA; neocarzinostatin DNA damage 30 min before lysis; Potency, µM (series often up to 57.5 µM), without a hit: at the highest dose activation, most hits filed as activators; 0.19% of 320,000 active; AID 485349; also: % of control where 0% means no effect; nearly all actives have a fitted effect of over 45% in size
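ATM-like activity read as KAP-1 phosphorylation via AlphaLISA donor/acceptor antibody pairs after lysis and 6 hr at 25C. Cells were ATM-null patient fibroblasts (F2112, hTERT), dosed 60 min, then exposed to the DSB inducer NCS for 30 min.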
SW480 rereplic: induces DNA re-replication in SW480 colon adenocarcinoma cells | SW480 DNA re-replication, Hoechst DNA content imaging, 48 h | 1.8% of 340,000 active | Potency, µM (series often up to 46.1 µM), without a hit: at the highest dose re-replication activation, hits mostly activators; also: % of control where 0% means no effect; nearly all actives have a fitted effect of over 55% in size
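SW480 cells exposed to compounds for 48 hr at 37 C, 5% CO2, then Hoechst-stained 40 min. Nuclear DNA content imaged by fluorescence scanning (405 nm excitation, 500-530 nm emission); re-replication scored as increased high-intensity nuclei.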
Mito fusion yeast: blocks mitochondrial division or promotes mitochondrial fusion | S. cerevisiae fusion-defective mutant growth rescue, CellTiterGlo 48 h | 0.23% of 320,000 active | Potency, µM (series often up to 46.1 µM), inactives show top-dose growth rescue (activation), actives largely listed as activators; also: % of control where 0% means no effect; nearly all actives have a fitted effect of over 45% in size
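Growth-rescue viability read-out: after 48 h at the non-permissive 37C in glycerol/ethanol YPEG, yeast mitochondrial fusion mutants are measured by CellTiterGlo luminescence; compounds (23 nl pinned per well) restoring growth score as division inhibitors or fusion activators.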
MCF10A rereplic: inducers of DNA re-replication in MCF 10A breast cells; 2.9% of 350,000 active; MCF 10A DNA re-replication, Hoechst nuclear intensity, 48 h; Potency, µM (highest dose often 46.1 µM), for the others: top-dose activity, positive = re-replication, actives largely listed as activators; also: % of control where 0% means no effect; nearly all actives have a fitted effect of over 50% in size
The depositor's hits bear a star; ? = inconclusive; . = no result shown; [ ] = remark or other dose. Calls follow the shape of the dose curve; as a rule, active = well fitted activation curve with a large enough effect; inconclusive = small, poorly fitted or top-dose-only effect; inactive = no such curve, though single readings can be large or run the other way. Potency is read from the fitted curve at half-maximal effect.

SMILES	a7 integrin act	A-T KAP1 phos	SW480 rereplic	Mito fusion yeast	MCF10A rereplic
CC(C)(C)OC(=O)N(Cc1ccccc1)Cc1cccc(OCc2cccc(NC(=O)c3ccccc3)c2)c1	13%	.	-57%	.	0.29µM*
COc1ccc(O)c(/C=N/NC(=O)CCC(=O)Nc2ccc(C)cc2)c1	-30%	-4%	?	-7%	7%
COc1ccc(NC(=O)c2ccc(C(=O)Nc3ccc(OC)cc3OC)cc2)c(OC)c1	-15%	-3%	5.2µM*	-10%	-7%
COc1ccccc1NC(=O)N1CCN(c2ccnc3cc(Cl)ccc23)CC1	-20%	33%	-6%	0%	-7%
COc1ccc(C(=O)ON=C2C=C(C)C(=O)C(C)=C2)cc1	-17%	16%	?	-2%	5%
NS(=O)(=O)c1ccc(NN=C2CCN(Cc3ccccc3)CC2)c([N+](=O)[O-])c1	-29%	-4%	-3%	0%	-7%
CCOC(=O)c1ccc[n+](CC(=O)Nc2cc(C(F)(F)F)ccc2Cl)c1	34%	8%	4%	22%	-2%
Cc1ccc(C2=NN(C(=S)Nc3ccccc3)C(c3ccco3)C2)cc1 (stereo not drawn)	-42%	-7%	0%	-2%	-2%
Cc1ccc(NC(=O)CSc2nc(C)c(C)c(C)n2)cc1S(=O)(=O)N1CCOCC1	18%	21%	3%	.	0%
CC(C)(C)c1cccc(Cn2nnc3ccccc32)c1O	-24%	?	7%	20µM*	11%
CCOc1ccc(S(=O)(=O)N2CCCCC2)cc1NC(=O)C1CCCC1	-21%	.	.	.	.
COc1ccc(S(=O)(=O)N(C)[C@H]2C[C@H]3c4cc(N5CCN(C)CC5)ccc4CCN3C(=O)[C@H]2[C@H](C)O)cc1	-17%	.	.	.	.
COc1cccc(-n2nnnc2SCC(=O)Nc2ccccc2OC)c1	10%	4%	-16%	1%	4%
CCOC(=O)c1c(NC(=O)c2ccco2)sc2c1CCCCC2	-19%	21%	0%	4%	?
CCc1ccc(NC(=O)CSc2nc3ccccc3nc2N2CCCCC2)cc1	11%	-8%	2%	-6%	10µM*
O=S(=O)(c1ccc2nc(Nc3ccccc3)ccc2c1)N1CCCCC1	0%	4%	2.8µM*	24%	?
COc1cc2c(C#N)c(N3CCN(c4ccccc4OC)CC3)nc(N)c2c(N)n1	-12%	3%	?	?	10µM*
CCN(CC)c1ccc(/C=C/c2cc(-c3ccccc3)c3ccccc3n2)cc1	3%	11µM*	15µM*	3%	?
O=C(Cc1cccs1)Nc1ccc(F)c(S(=O)(=O)N2CCOCC2)c1	-27%	10%	-9%	-3%	16%
CC(=O)c1cnc(-c2cccc(Cl)c2)s1	5%	3%	-38%	1%	2.1µM*
CS(=O)(=O)NNC(=O)Cn1nnc(-c2ccc(OCc3ccccc3Cl)cc2)n1	-19%	.	-13%	.	0%
O=C1Nc2cc(C(=O)NCCCN3CCOCC3)ccc2S/C1=C/c1cccc(Cl)c1	-21%	4%	15µM*	1%	16µM*
CSCCC(NS(=O)(=O)c1cccc(C(F)(F)F)c1)C(=O)N(C)CCOc1ccc(Cl)cc1 (stereo not drawn)	-42%	6%	5.8µM*	?	?
CCOc1ccccc1C(=O)Nc1ccsc1C(=O)OC	-14%	16%	5.8µM*	21%	7.3µM*
N#CCCn1cc(C(=O)Nc2cccc(C(=O)O)c2)c(-c2ccc(Cl)cc2)n1	7%	3%	4.1µM*	-1%	4%
CC(=O)Nc1cc2ccccc2oc1=O	0%	0%	-1%	-2%	-5%
CNS(=O)(=O)c1cc(NC(=O)c2cncn2-c2ccccc2)ccc1C	-23%	11%	1%	-6%	-6%
COc1ccc(-n2cc(-c3ccccc3)[nH]c2=S)c(OC)c1	-52%	-1%	18µM*	-33%	16µM*
CCOC(=O)c1[nH]c(C)c(C(=O)Nc2cc(OC)ccc2OC)c1C	-17%	-11%	1.3µM*	8%	0.63µM*
COc1cc(/C=N/NC(=O)c2cc(-c3ccccc3OC(C)C)nc3ccccc23)ccc1O	?	-1%	?	5%	10µM*
